ChEMBL document CHEMBL2218924, “A broad activity screen in support of a chemogenomic map for kinase signalling research and drug discovery” (Biochem J, 2013)

Assays:
[1] = molecular target: Tyrosine-protein kinase SYK (Homo sapiens) (UniProt P43405); details: at 10 µM
[2] = molecular target: T1, Mitogen-activated protein kinase kinase kinase 7 (Homo sapiens) (UniProt O43318); details: at 1 µM
T1 sequence (whole entry): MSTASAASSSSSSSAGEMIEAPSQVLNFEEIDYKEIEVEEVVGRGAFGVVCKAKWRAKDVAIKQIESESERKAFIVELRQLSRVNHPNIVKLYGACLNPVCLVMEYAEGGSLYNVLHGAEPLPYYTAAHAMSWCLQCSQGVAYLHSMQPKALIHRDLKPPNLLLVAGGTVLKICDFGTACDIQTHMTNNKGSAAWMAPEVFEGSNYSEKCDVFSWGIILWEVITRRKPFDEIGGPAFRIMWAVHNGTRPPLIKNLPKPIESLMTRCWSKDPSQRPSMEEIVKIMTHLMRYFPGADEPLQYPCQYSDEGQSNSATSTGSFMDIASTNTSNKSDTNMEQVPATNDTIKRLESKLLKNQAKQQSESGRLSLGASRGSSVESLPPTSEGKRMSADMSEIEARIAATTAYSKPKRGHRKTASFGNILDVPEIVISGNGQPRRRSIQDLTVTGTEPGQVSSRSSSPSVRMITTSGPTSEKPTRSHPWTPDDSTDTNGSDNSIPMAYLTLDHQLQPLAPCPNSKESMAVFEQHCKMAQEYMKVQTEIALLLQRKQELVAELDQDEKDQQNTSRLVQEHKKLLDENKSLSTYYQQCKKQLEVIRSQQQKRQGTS

[3] = molecular target: T1, Mitogen-activated protein kinase kinase kinase 7 (Homo sapiens); details: at 10 µM
[4] = molecular target: T2, Serine/threonine-protein kinase TAO1 (Homo sapiens) (UniProt Q7L7X3); details: at 1 µM
T2 sequence (whole entry): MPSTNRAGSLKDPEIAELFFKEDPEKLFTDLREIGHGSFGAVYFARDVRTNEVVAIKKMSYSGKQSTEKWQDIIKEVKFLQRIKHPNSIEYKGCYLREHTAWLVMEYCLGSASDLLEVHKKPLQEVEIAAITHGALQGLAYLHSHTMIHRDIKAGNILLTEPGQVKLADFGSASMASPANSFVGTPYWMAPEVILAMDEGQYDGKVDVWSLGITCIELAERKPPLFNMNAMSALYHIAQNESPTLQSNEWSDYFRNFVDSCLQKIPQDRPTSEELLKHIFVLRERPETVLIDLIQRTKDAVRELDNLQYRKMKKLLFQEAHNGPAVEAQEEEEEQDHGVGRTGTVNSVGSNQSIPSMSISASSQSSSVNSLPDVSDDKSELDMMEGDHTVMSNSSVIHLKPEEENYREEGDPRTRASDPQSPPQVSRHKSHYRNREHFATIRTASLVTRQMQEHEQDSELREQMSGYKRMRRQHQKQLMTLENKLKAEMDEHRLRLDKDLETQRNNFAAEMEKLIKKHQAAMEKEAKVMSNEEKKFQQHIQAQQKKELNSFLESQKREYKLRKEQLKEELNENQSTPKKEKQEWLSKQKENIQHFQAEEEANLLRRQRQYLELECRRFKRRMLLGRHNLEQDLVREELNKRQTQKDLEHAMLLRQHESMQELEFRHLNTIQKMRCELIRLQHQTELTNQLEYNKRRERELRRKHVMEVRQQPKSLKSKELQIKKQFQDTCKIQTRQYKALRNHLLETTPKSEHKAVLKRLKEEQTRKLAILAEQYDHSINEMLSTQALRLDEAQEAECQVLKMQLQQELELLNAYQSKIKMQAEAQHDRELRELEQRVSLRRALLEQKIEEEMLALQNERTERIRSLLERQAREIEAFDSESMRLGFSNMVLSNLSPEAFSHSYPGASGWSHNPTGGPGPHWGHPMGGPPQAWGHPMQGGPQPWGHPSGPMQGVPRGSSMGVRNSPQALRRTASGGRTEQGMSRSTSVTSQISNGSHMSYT

[5] = molecular target: T2, Serine/threonine-protein kinase TAO1 (Homo sapiens); details: at 10 µM
[6] = molecular target: T3, Serine/threonine-protein kinase TAO2 (Homo sapiens) (UniProt Q9UL54); details: at 1 µM
T3 sequence (whole entry): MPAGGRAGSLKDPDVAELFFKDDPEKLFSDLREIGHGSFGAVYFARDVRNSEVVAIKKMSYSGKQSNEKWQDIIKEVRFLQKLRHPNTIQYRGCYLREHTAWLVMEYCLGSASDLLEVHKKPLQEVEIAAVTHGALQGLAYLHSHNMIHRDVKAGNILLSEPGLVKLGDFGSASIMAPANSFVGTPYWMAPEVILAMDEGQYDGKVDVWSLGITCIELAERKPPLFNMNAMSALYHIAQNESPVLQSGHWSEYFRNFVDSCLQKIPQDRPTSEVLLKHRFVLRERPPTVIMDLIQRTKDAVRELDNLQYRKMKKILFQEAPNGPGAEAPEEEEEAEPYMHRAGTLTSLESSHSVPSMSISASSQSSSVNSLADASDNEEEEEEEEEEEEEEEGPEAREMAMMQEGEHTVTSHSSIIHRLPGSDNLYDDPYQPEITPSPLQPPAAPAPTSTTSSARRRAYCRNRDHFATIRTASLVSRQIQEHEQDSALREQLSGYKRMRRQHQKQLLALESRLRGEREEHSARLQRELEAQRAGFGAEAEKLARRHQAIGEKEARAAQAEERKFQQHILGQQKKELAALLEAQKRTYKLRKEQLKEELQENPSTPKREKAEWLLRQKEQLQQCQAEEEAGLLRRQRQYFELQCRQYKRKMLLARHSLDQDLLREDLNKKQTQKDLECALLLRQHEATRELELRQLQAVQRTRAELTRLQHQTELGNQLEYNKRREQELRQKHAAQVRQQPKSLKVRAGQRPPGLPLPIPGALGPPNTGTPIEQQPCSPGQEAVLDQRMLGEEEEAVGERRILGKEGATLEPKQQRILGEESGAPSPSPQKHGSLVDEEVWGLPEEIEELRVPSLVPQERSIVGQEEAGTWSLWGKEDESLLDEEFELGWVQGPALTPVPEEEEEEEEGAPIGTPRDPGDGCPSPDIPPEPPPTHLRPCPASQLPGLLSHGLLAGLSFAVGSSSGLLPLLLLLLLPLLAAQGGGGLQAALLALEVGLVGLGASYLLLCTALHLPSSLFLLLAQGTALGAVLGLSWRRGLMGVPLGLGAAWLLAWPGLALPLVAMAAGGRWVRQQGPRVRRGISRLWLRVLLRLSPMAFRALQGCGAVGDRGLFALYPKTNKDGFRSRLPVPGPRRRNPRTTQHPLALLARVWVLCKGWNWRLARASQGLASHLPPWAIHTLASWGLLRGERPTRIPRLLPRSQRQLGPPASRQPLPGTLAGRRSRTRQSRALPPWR

[7] = molecular target: T3, Serine/threonine-protein kinase TAO2 (Homo sapiens); details: at 10 µM
[8] = molecular target: T4, Serine/threonine-protein kinase TAO3 (Homo sapiens) (UniProt Q9H2K8); details: at 1 µM
T4 sequence (whole entry): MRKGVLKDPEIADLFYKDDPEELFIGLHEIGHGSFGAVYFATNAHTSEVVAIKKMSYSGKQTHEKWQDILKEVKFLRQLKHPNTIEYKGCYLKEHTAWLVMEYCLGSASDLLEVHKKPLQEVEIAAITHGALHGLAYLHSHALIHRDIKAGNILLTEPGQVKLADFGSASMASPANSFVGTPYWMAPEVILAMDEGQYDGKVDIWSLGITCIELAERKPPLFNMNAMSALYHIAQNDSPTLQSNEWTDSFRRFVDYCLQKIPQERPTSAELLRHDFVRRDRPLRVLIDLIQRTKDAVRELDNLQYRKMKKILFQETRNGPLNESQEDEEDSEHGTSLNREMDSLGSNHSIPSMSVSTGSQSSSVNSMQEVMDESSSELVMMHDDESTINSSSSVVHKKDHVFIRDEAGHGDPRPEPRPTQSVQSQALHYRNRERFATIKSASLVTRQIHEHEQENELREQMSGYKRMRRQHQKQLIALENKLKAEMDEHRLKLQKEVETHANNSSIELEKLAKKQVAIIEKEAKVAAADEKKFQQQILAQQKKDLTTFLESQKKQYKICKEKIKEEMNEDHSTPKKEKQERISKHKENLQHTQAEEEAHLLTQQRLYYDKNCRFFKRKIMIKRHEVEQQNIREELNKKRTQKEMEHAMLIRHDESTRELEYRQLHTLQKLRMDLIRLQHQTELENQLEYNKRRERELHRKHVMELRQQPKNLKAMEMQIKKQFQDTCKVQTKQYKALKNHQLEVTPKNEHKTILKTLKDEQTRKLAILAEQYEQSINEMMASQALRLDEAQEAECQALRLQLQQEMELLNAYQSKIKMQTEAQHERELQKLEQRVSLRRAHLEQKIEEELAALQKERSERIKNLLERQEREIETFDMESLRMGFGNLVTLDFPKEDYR

[9] = molecular target: T4, Serine/threonine-protein kinase TAO3 (Homo sapiens); details: at 10 µM
[10] = molecular target: T5, Serine/threonine-protein kinase TBK1 (Homo sapiens) (UniProt Q9UHD2); details: at 1 µM
T5 sequence (whole entry): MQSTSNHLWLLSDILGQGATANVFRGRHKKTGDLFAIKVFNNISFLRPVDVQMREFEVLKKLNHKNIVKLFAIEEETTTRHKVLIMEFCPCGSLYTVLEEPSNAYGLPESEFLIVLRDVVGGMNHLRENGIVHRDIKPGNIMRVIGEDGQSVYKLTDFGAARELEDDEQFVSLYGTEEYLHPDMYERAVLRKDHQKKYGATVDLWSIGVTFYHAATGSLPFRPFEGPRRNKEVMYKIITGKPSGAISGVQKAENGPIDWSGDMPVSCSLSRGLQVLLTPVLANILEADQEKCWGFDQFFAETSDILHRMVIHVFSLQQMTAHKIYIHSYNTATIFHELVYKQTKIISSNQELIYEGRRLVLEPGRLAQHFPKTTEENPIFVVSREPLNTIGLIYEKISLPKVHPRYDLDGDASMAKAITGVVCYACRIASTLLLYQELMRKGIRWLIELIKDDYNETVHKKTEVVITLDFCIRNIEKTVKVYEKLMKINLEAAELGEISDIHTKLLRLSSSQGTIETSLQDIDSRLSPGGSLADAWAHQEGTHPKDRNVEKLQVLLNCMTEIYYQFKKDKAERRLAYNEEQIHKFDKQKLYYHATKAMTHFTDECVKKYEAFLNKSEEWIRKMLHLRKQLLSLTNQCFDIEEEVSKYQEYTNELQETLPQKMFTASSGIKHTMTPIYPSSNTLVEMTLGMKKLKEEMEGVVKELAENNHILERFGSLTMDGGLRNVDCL

Row | Structure (SMILES) | residual activity [1] [%] | residual activity [2] [%] | residual activity [3] [%] | residual activity [4] [%] | residual activity [5] [%] | residual activity [6] [%] | residual activity [7] [%] | residual activity [8] [%] | residual activity [9] [%] | residual activity [10] [%]
1 | Cc1ccc(NC2=CC(=O)c3sc(C)nc3C2=O)cc1 | 113 | 86 | 89 | 91 | 77 | 95 | 88 | 94 | 93 | 77
2 | N#CCCc1ccc2c(c1)-c1[nH]c3ccc([N+](=O)[O-])cc3c1CC(=O)N2 | 41 | 57 | 21 | 58 | 24 | 64 | 52 | 56 | 41 | 38
3 | Oc1n[nH]c2nnc(-c3c(-c4ccccc4)nn4ccccc34)cc12 | 105 | 87 | 74 | 83 | 79 | 98 | 96 | 89 | 90 | 67
4 | CC(=O)O/N=C1\C(=C2\C(=O)Nc3cc(Br)ccc32)Nc2ccccc21 | 40 | 91 | 85 | 89 | 79 | 81 | 83 | 96 | 86 | 57
5 | CCN(CC)CCCCN1c2ccccc2Oc2ccc(Cl)cc21 | 93 | 97 | 90 | 117 | 100 | 100 | 92 | 101 | 96 | 91
6 | CC[n+]1c(/C=C/N(C)c2ccccc2)n(-c2ccccc2)c2ccc(-c3nc4ccccc4s3)cc21 | 46 | 100 | 102 | 93 | 78 | 100 | 60 | 95 | 62 | 104
7 | Cc1nc2cc3nc(-c4cccs4)cnc3cc2n1C | 93 | 96 | 100 | 111 | 100 | 113 | 98 | 98 | 95 | 105
8 | CCC(=O)Nc1ccc2ncnc(Nc3cccc(Br)c3)c2c1 | 84 | 92 | 90 | 96 | 86 | 98 | 91 | 96 | 95 | 69
9 | O=C(O)c1ccc2c3c1cccc3c(=O)n1c3ccccc3nc21 | 105 | 89 | 41 | 90 | 56 | 110 | 91 | 91 | 65 | 19
10 | CC(=O)c1ccc(N2CCOCC2)cc1O | 101 | 93 | 90 | 103 | 95 | 92 | 94 | 101 | 91 | 74
11 | COc1ccc(S(=O)(=O)N(CCO)c2ccccc2CN(C)C/C=C/c2ccc(Cl)cc2)cc1 | 69 | 93 | 82 | 97 | 83 | 105 | 88 | 86 | 84 | 73
12 | N#C/C(=C(\N)Sc1ccc(N)cc1)c1ccccc1C(F)(F)F | 78 | 101 | 85 | 89 | 99 | 102 | 104 | 99 | 91 | 31
13 | COc1cccc(-c2cc(=O)c3ccccc3o2)c1N | 113 | 101 | 98 | 99 | 85 | 112 | 92 | 95 | 87 | 97
14 | Cn1cc(/C=C2\C(=O)Nc3ccc(S(N)(=O)=O)cc32)c2ccccc21 | 28 | 92 | 77 | 74 | 37 | 100 | 88 | 74 | 66 | 8
15 | O=C1Nc2cc(Br)ccc2/C1=C1/Nc2ccccc2/C1=N\O | 37 | 89 | 81 | 68 | 58 | 75 | 91 | 68 | 82 | 8
16 | COc1cc2ncnc(N3CCN(C(=O)Nc4ccc(Oc5ccccc5)cc4)CC3)c2cc1OC | 83 | 85 | 82 | 94 | 78 | 95 | 64 | 85 | 77 | 57
17 | COc1ccc(OC)c2c(=S)c3ccccc3[nH]c12 | 96 | 95 | 81 | 82 | 91 | 90 | 87 | 96 | 90 | 82
